Measured values as given in PubChem BioAssay (NCI).
This is part of a sample that, as a whole, favours compounds with a hit. Of some 79,000 tested, about 15% had one in any assay. The source made the active and inactive calls. No stated cut-off is given here; in the data, active means growth inhibition above about 70%; inactive means the rest.

How the values were obtained:
[1] = NCI Yeast Anticancer Drug Screen. Data for the rad52 strain (AID 147);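 further: 0% = growth of vehicle-treated control cultures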; settings: S. cerevisiae rad52 mutant growth inhibition, stronger effect = higher value
Outline: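 Measured: yeast growth inhibition. System: strain with a defined DNA damage repair alteration. Reference: vehicle-treated control cultures.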

[2] = NCI Yeast Anticancer Drug Screen. Data for the wt1 strain (AID 149);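 further: 0% = growth of vehicle-treated wt1 cultures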; settings: S. cerevisiae wt1 strain (SPY 50644) growth inhibition, stronger effect = higher value
Outline: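 Compounds are added to wt1 yeast cultures. Growth is then measured. Inhibition is expressed relative to vehicle-treated controls.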

[3] = NCI Yeast Anticancer Drug Screen. Data for the rad50EPP+ strain (AID 151);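 further: 0% = growth of vehicle-treated control cultures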; settings: S. cerevisiae rad50 mutant strain, stronger effect = higher value
Outline: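 One strain with a rad50 alteration (rad50EPP+) was compound-treated, its growth then compared to that of vehicle controls.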

[4] = NCI Yeast Anticancer Drug Screen. Data for the mgt1 strain (AID 153); settings: S. cerevisiae mgt1 mutant growth inhibition, stronger effect = higher value
Outline: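 After exposure of the mgt1 yeast mutant to compound, growth was measured and reported as inhibition compared with vehicle controls.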

[5] = NCI Yeast Anticancer Drug Screen. Data for the rad50 strain (AID 155);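 further: 0% = growth of vehicle-only cultures of the same strain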; settings: S. cerevisiae rad50 strain growth inhibition, stronger effect = higher value
Outline: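 Inhibition values express reduced yeast growth in compound-treated cultures relative to vehicle-treated controls.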

[6] = NCI Yeast Anticancer Drug Screen. Data for the mec2-1 strain (AID 157); settings: S. cerevisiae mec2-1 strain, stronger effect = higher value
Outline: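 Test agents were screened against the mec2-1 yeast strain, with defined DNA repair or cell cycle alteration. Growth was scored as inhibition against vehicle-only controls.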

[7] = NCI Yeast Anticancer Drug Screen. Data for the rad14 strain (AID 159);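 further: 0% = growth of vehicle-treated control cultures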; settings: S. cerevisiae rad14 strain growth inhibition, stronger effect = higher value
Outline: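 A mutant yeast strain defective in DNA damage repair is treated with compound; inhibition of its growth is scored against untreated, vehicle-exposed cultures.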

[8] = NCI Yeast Anticancer Drug Screen. Data for the sgs1 mgt1 strain (AID 161);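 further: 0% = growth of cultures given vehicle only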; settings: S. cerevisiae sgs1 mgt1 strain, stronger effect = higher value
Outline: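 Mutant yeast exposed to compound; growth scored against vehicle-only wells.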

[9] = NCI Yeast Anticancer Drug Screen. Data for the CLN2oe strain (AID 163);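 further: 0% = growth of vehicle-only control cultures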; settings: S. cerevisiae CLN2oe strain, stronger effect = higher value
Outline: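 Here, growth inhibition in a cell-cycle-altered yeast strain after compound exposure was quantified against vehicle control growth.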

[10] = NCI Yeast Anticancer Drug Screen. Data for the cln2 rad14 strain (AID 165);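 further: 0% = growth equal to vehicle treated cultures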; settings: S. cerevisiae cln2 rad14 strain, stronger effect = higher value
Outline: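 Growth of compound-exposed yeast (cln2 rad14 genotype) measured and expressed as inhibition relative to vehicle.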

[11] = NCI Yeast Anticancer Drug Screen. Data for the bub3 strain (AID 167); settings: S. cerevisiae bub3 mutant strain, stronger effect = higher value
Outline: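 Steps: expose the mutant yeast strain to compound; grow alongside vehicle-treated cultures; measure growth; express inhibition against the vehicle cultures.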

[12] = NCI Yeast Anticancer Drug Screen. Data for the wt2 strain (AID 169);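 further: 0% = growth of vehicle-treated yeast cultures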; settings: S. cerevisiae wt2 strain growth inhibition, stronger effect = higher value
Outline: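 Genetically defined yeast strains from a DNA-repair/cell-cycle panel were used. Compound-exposed yeast growth was measured, and the inhibition was calculated relative to vehicle treatment.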

[13] = NCI Yeast Anticancer Drug Screen. Data for the mlh1 strain (AID 171);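 further: 0% = growth of vehicle-treated control cultures of the same strain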; settings: S. cerevisiae mlh1 strain growth inhibition, stronger effect = higher value
Outline: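 Here the genetically defined yeast mutant is grown with each compound, and the extent to which its growth falls below that of vehicle-exposed cells is reported.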

[14] = NCI Yeast Anticancer Drug Screen. Data for the sgs1 strain (AID 173);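 further: 0% = growth of vehicle-only control cultures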; settings: S. cerevisiae sgs1 mutant, stronger effect = higher value
Outline: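 Relative growth inhibition, referenced to vehicle, was determined in a yeast strain with a defined alteration affecting DNA damage repair or cell cycle control after compound exposure.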

[15] = NCI Yeast Anticancer Drug Screen. Data for the mlh1 rad18 strain (AID 175); settings: S. cerevisiae mlh1 rad18 strain growth inhibition, stronger effect = higher value
Outline: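 In this whole-cell yeast screen, a strain with altered DNA damage repair is challenged with compound, and its growth is measured against matched vehicle-treated controls.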

[16] = NCI Yeast Anticancer Drug Screen. Data for the rad18 strain (AID 177); settings: S. cerevisiae rad18 mutant growth inhibition, stronger effect = higher value
Outline: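 Screen uses a yeast strain with a defined lesion in DNA damage repair; compound effect is read as loss of growth compared to untreated vehicle cultures.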

[17] = at 5.0 µM (retest, dose inferred, filed as 0.5)
[18] = at 50.0 µM (retest, dose inferred, filed as 5.0)

Measured: growth inhibition

c1ccc2c(c1)NC(NC1Nc3ccccc3N1)N2
active: [11]; [18] 70% | [15]; [18] 81%
inactive: [1]; at 1.2 µM 0% | [1]; at 3.7 µM 4% | [1]; at 11.0 µM 6% | [1]; at 33.0 µM 19% | [1]; at 100.0 µM 31% | [2]; at 1.2 µM 0% | [2]; at 3.7 µM 5% | [2]; at 11.0 µM 4% | [2]; at 33.0 µM 9% | [2]; at 100.0 µM 19% | [3]; at 1.2 µM 9% | [3]; at 3.7 µM 23% | [3]; at 11.0 µM 34% | [3]; at 33.0 µM 38% | [3]; at 100.0 µM 48% | [4]; at 1.2 µM -4% | [4]; at 3.7 µM -7% | [4]; at 11.0 µM -4% | [4]; at 33.0 µM 0% | [4]; at 100.0 µM 10% | [5]; at 1.2 µM 1% | [5]; at 3.7 µM 5% | [5]; [17] 9% | [5]; at 11.0 µM 8% | [5]; at 33.0 µM 23% | [5]; [18] 67% | [5]; at 50.0 µM 41.5% | [5]; at 100.0 µM 40% | [6]; at 1.2 µM 5% | [6]; at 3.7 µM 7% | [6]; [17] -3% | [6]; at 11.0 µM 10% | [6]; at 33.0 µM 16% | [6]; [18] 16% | [6]; at 50.0 µM 9.05% | [6]; at 100.0 µM 20% | [7]; at 1.2 µM -4% | [7]; at 3.7 µM -1% | [7]; at 11.0 µM 3% | [7]; at 33.0 µM 12% | [7]; at 100.0 µM 26% | [8]; [17] -4% | [8]; [18] 66% | [8]; at 50.0 µM 15.7% | [9]; at 1.2 µM -6% | [9]; at 3.7 µM -17% | [9]; at 11.0 µM -9% | [9]; at 33.0 µM -7% | [9]; at 100.0 µM 8% | [10]; [17] 13% | [10]; [18] 32% | [10]; at 50.0 µM -21.1% | [11]; at 1.2 µM -2% | [11]; at 3.7 µM -4% | [11]; [17] 19% | [11]; at 11.0 µM -2% | [11]; at 33.0 µM -2% | [11]; at 50.0 µM 10.8% | [11]; at 100.0 µM -10% | [12]; at 1.2 µM 0% | [12]; at 3.7 µM 0% | [12]; at 11.0 µM 0% | [12]; at 33.0 µM 8% | [12]; at 100.0 µM 19% | [13]; at 1.2 µM 3% | [13]; at 3.7 µM 1% | [13]; at 11.0 µM 4% | [13]; at 33.0 µM 10% | [13]; at 100.0 µM 14% | [14]; at 1.2 µM 0% | [14]; at 3.7 µM 3% | [14]; at 11.0 µM 9% | [14]; at 33.0 µM 12% | [14]; at 100.0 µM 16% | [15]; [17] 25% | [15]; at 50.0 µM 27.6% | [16]; at 1.2 µM 3% | [16]; at 3.7 µM 10% | [16]; at 11.0 µM 29% | [16]; at 33.0 µM 49% | [16]; at 100.0 µM 64%

O=C1c2ccccc2-c2nc3ccccc3nc21
inactive: [1]; at 1.2 µM -27% | [1]; at 3.7 µM -30% | [1]; at 11.0 µM -10% | [2]; at 1.2 µM -20% | [2]; at 3.7 µM -17% | [2]; at 11.0 µM -11% | [2]; at 33.0 µM 33% | [2]; at 100.0 µM 66% | [3]; at 1.2 µM 3% | [3]; at 3.7 µM 28% | [4]; at 1.2 µM -50% | [4]; at 3.7 µM -43% | [4]; at 11.0 µM -26% | [4]; at 33.0 µM -1% | [4]; at 100.0 µM 61% | [5]; at 1.2 µM -6% | [5]; at 3.7 µM -15% | [5]; at 11.0 µM 0% | [5]; at 50.0 µM -20.6% | [6]; at 1.2 µM -79% | [6]; at 3.7 µM -54% | [6]; at 11.0 µM -41% | [6]; at 33.0 µM 50% | [6]; at 50.0 µM -35.1% | [6]; at 100.0 µM 67% | [7]; at 1.2 µM -43% | [7]; at 3.7 µM -39% | [7]; at 11.0 µM -31% | [7]; at 33.0 µM 15% | [7]; at 100.0 µM 46% | [8]; [17] -21% | [8]; [18] 25% | [8]; at 50.0 µM -24.4% | [9]; at 1.2 µM -38% | [9]; at 3.7 µM -18% | [9]; at 11.0 µM -39% | [9]; at 33.0 µM -9% | [9]; at 100.0 µM 34% | [10]; [17] 25% | [10]; [18] 52% | [10]; at 50.0 µM 3.35% | [11]; at 1.2 µM -19% | [11]; at 3.7 µM -13% | [11]; [17] 21% | [11]; at 11.0 µM -11% | [11]; at 33.0 µM 46% | [11]; [18] 39% | [11]; at 50.0 µM -14.2% | [11]; at 100.0 µM 66% | [12]; at 1.2 µM -25% | [12]; at 3.7 µM -22% | [12]; at 11.0 µM -10% | [12]; at 33.0 µM 28% | [12]; at 100.0 µM 61% | [13]; at 1.2 µM -31% | [13]; at 3.7 µM -30% | [13]; at 11.0 µM -25% | [13]; at 33.0 µM -1% | [13]; at 100.0 µM 61% | [14]; at 1.2 µM -48% | [14]; at 3.7 µM -57% | [14]; at 11.0 µM -57% | [14]; at 33.0 µM -19% | [14]; at 100.0 µM 36% | [15]; at 50.0 µM 66.7%
active: [1]; at 33.0 µM 90% | [1]; at 100.0 µM 91% | [3]; at 11.0 µM 79% | [3]; at 33.0 µM 95% | [3]; at 100.0 µM 81% | [5]; [17] 80% | [5]; at 33.0 µM 85% | [5]; [18] 97% | [5]; at 100.0 µM 83% | [6]; [17] 83% | [6]; [18] 98% | [15]; [17] 84% | [15]; [18] 99%
